Activity calls are given as the source filed them. How the source made its calls: active means hit-call score of the fitted dose curve at least 0.9, where 1 is the maximum; inactive means score below 0.9.

What is called AC50 is the midpoint of the concentration-response curve, whichever way the signal moves.

Read-out in the experiment: Interleukin 6 Receptor (IL6R), IL6R (gene 3570)
As to the kind of experiment: LTEA_HepaRG_IL6R: Life Technologies and Expression Analysis (LTEA) Assay for Interleukin 6 Receptor (IL6R) using HepaRG (AID 2283510).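 On AC50: TaqMan qRT-PCR signal normalized to ACTB GAPDH and POLR2A housekeeping genes.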 The conditions noted are these: mRNA level, 48 h; actives raise or lower the signal. On the procedure:
LTEA_HepaRG is a cell based, multiplexed-readout assay that uses HepaRG, a human liver cell line, with measurements taken at 48 hours after chemical dosing on a 96-well plate.LTEA_HepaRG_IL6R is one of 102 assay component(s) measured in the LTEA HepaRG cell culture assay. It is a marker of Inflammation.Data from the assay component LTEA_HepaRG_IL6R was analyzed into 1 endpoint. This assay endpoint, LTEA_HepaRG_IL6R, was analyzed with bidirectional fitting relative to DMSO as the negative control and baseline of activity. Using a type of inducible reporter, measures of mRNA induction for gain or loss-of-signal activity can be used to understand regulation of transcription factor activity. To generalize the intended target to other relatable targets, this assay endpoint is annotated to the cytokine receptor intended target family, where the subfamily is JAK-STAT cytokine receptor.
A total of 1060 chemcials from the ToxCast library were tested in eight-point concentration-response experiments. Cell culture and cytotoxicity assays were conducted at Thermo Fisher Scientific's Custom Services facility (Madison, WI). A single lot of human HepaRG cells (Thermo Fisher Scientific, Frederick, MD) was used for the cell culture experiments. 96-well format collagen type I coated plates of human HepaRG cells were prepared using established methods. Briefly, cryopreserved HepaRG cells were thawed, plated at a density of approximately 100,000 cells/well in HepaRG Thaw, Plate, and General Purpose media (HPRG770, Thermo Fisher Scientific), and incubated for 48 hours. 0.5% DMSO was selected as vehicle control to balance the requisite need of DMSO in HepaRG cultures to maintain differentiation (for example, baseline metabolism, proportions of hepatocytes vs. cholangiocytes), while enabling further hepatic receptor pathway activation (for example, PXR and CAR) in response to chemical exposure. 48 hours after plating, the culture medium was replaced with HepaRG Serum-Free Incudtion Media. Cells were exposed to each test chemical in duplicate and maintained in CO2 incubators for another 48 hours. Chemical plates were thawed to room temperature and 200x concentrations of treatment groups were prepared. 8-point conentration-reponse curves were made with the highest exposure at 100 uM, followed by half-log dilutions, all in 0.5% DMSO. Each test plate contained variouse controls, induction positive controls (1mM phenobarbital), cytotoxicity positive controls ([…] aflatoxin B1), vehicle controls (0.5% DMSO), and total lysis controls (0.5% DMSO). Cell morphology images were taken using an Essen IncuCyte FLR automated microscope, with six 96-well plates imaged in about 24 minutes. Images were captured and exported and JPEG files. Spent culture media was transfered to black-well plates for the LDH assay, and remaining media was sorted at -80 C for later use. Cells were treated with RLT buffer and frozen until shipped for gene expression analysis. Total RNA was isolated from the cell suspension in 75 uL of Buffer RLT (Qiagen, Germantown, MD 20874) by Quintiles/Expression Analysis (Durham, NC) using a custom isolation procedure. Total RNA from each plate well was transferred to a preamplification plate. Fluidigm's 96.96 Dynamic ArrayTM (Fluidigm, Amsterdam, the Netherlands) technology was used for gene expression analyses by quantitative reverse transcription polymerase chain reaction (qRT-PCR, performed by Quintiles/Expression Analysis, Durham, NC)89. Standard TaqManTM Assays (Applied Biosystems/ThermoFisher Scientific, Foster City, CA) were used to assess the expression of 93 genes selected based on their selectivity and sensitivity to important hepatic receptors known to be modulated by environmental chemicals; importance in human hepatocyte functionality; and hepatotoxicity. […]
For `CCOc1cccc(C2(N3CCN(c4ccccc4)CC3)CCC(C)CC2)c1` (stereo not given), the molecule was classed as inactive. Still for that read-out and setting: in the case of `ClCCOCCCl` it was “inactive”; in that of `O=Cc1ccco1`, “inactive”; in that of `CN(C)[C@@H]1C(=O)C(C(N)=O)=C(O)[C@@]2(O)C(=O)C3=C(O)c4c(O)cccc4[C@@](C)(O)[C@H]3C[C@@H]12`, “inactive”.

`CCCCCCCCOC(=O)c1ccc(C(=O)OCCCCCCCC)c(C(=O)OCCCCCCCC)c1`: the call was inactive. The same measure, in the same setting: then `O=C(N[C@H](c1ccccc1)[C@@H]1CN2CCC1CC2)c1c(Cl)ccc(C(F)(F)F)c1Cl`, with “inactive”.

In the case of `[Cl-].[Cl-].[Hg+2]`, the molecule was called inactive. The same measure, in the same setting: then `CCC(C)c1ccc(O)cc1` (stereo not given), with “inactive”. The same measure, in the same setting: in the case of `CC(O)CCO` (stereo not given) it was “inactive”; in that of `N#CC(Br)Br`, “inactive”. With `Nc1ccc(Cl)cc1N`, the AC50 is 34.2 µM (active).

Regarding `O=[N+]([O-])C(Br)(CO)CO`, the molecule was called inactive. With `Cc1ccc(N)cc1`, the result was inactive. Take `CCCCC(CC)COC(=O)c1ccc(C(=O)OCC(CC)CCCC)c(C(=O)OCC(CC)CCCC)c1` (stereo not given): the outcome was inactive. In the case of `CCNS(=O)(=O)C(F)(F)C(F)(F)C(F)(F)C(F)(F)C(F)(F)C(F)(F)C(F)(F)C(F)(F)F`, the molecule was called inactive.

Turning to `CCCCCCCCCCCCCN1CC(C)OC(C)C1` (stereo not given), the call was inactive.

For `c1ccc2c(c1)-c1cccc3cccc-2c13`, the result was inactive.

With `CCOC(=O)[C@]1(c2ccccc2)Oc2ccccc2[C@@H]1N`, the result was inactive. With `Cc1cc(N=Nc2ccccc2C)ccc1N`, the AC50 was 2.45 µM (active).

As for `CC(C)(O)c1cnn2c(-c3ccc(F)c(-c4c(F)cccc4C#N)c3)cnc2n1`, the call was inactive.

`C[C@]12C=CC3=C4CCC(=O)C=C4CC[C@H]3[C@@H]1CC[C@@H]2O`: the outcome was inactive. On to `COC(=O)Nc1nc2ccccc2[nH]1`, for which the call was inactive. Same read-out and setting: then `[O-][Cl+]O`, with “inactive”. On the same count and under the same terms, in the case of `ClC1=C(Cl)C2(Cl)C3C(Cl)C=CC3C1(Cl)C2(Cl)Cl` (stereo not given) it was “inactive”; in that of `OCCCl`, “inactive”. On the same count and under the same terms, in the case of `N#CC(Br)(Br)C(N)=O` it was “inactive”. Turning to `C1=Cc2cccc3cccc1c23`, the outcome was inactive.

With `Cc1ccc(N)c(N)c1`, the result was inactive. The same measure, in the same setting: in the case of `CS(=O)(=O)NC(=O)c1cc(Oc2ccc(C(F)(F)F)cc2Cl)ccc1[N+](=O)[O-]` it was “inactive”; in that of `COP(=S)(OC)SCN1C(=O)c2ccccc2C1=O`, “inactive”.

Turning to `c1ccc2c(c1)oc1ccccc12`, the call was inactive. On the same count and under the same terms, in the case of `O=[N+]([O-])c1ccc(Oc2ccc(Cl)cc2Cl)cc1` it was “inactive”. On to `Nc1ccc(N=Nc2ccccc2)cc1`, for which the AC50 is 13 µM (active).

On to `Nc1ccc(Oc2ccc(N)cc2)cc1`, for which the molecule was classed as inactive.

As for `c1ccc(C2CO2)cc1` (stereo not given), the result was inactive. On the same count and under the same terms, in the case of `CN(C)c1ccc(C(=O)c2ccc(N(C)C)cc2)cc1` it was “inactive”. For `CCCCCCCCn1sccc1=O`, the AC50 was 99.3 µM (active). `CCCCCOC(=O)c1ccccc1C(=O)OCCCCC`: the outcome was inactive.

For the molecule `OCCOCCO`, the call was inactive. On to `CCC[CH2][Sn]([Cl])([CH2]CCC)[CH2]CCC`, for which the concentration at half-maximal activity (AC50) was 50 µM (active).

The record behind these values is PubChem BioAssay (EPA / NIEHS).
